Laboratory results as given in PubChem BioAssay.
The source made the active and inactive calls.

Tests used:
[1] = A549 cell viability effects, profiling panel, calcein-AM fluorescence, 48 h, basal (AID 1162); conditions: higher = more signal
[2] = adipocyte viability effects, profiling panel, cell-based, 3T3-L1 adipocytes, calcein-AM fluorescence, 48 h, basal (AID 1163); conditions: 3T3-L1 adipocytes viability, higher = more signal
[3] = HepG2 cell viability effects, profiling panel, calcein-AM fluorescence, 48 h, basal (AID 1164); conditions: higher = more signal
[4] = MM1S cell viability effects, profiling panel, calcein-AM fluorescence, 48 h, basal (AID 1165); conditions: higher = more signal;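 further: viability of MM1S multiple myeloma cells under basal unstimulated conditions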
[5] = basal RPMI8226 viability, no added stimulus, profiling panel, cell-based, calcein-AM fluorescence, 48 h, PK04 Diversity Set (AID 1166); conditions: RPMI8226 myeloma viability, higher = more signal;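 further: cells grown under basal conditions without added stimulus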
[6] = basal HepG2 mitochondrial membrane potential changes, profiling panel, cell-based, JC-1 fluorescence, 24 h, 100 nL compound (AID 1167); conditions: higher = more signal
[7] = basal 3T3-L1 adipocyte mitochondrial potential changes, profiling panel, cell-based, JC-1 fluorescence, 3T3-L1 adipocytes, 24 h, 100 nL compound (AID 1168); conditions: JC-1 mitochondrial fluorescence, higher = more signal, called active from +8 up or from −8 down
[8] = basal RPMI8226 mitochondrial membrane potential changes, profiling panel, cell-based, JC-1 fluorescence, 24 h, 100 nL compound (AID 1169); conditions: RPMI8226 myeloma, JC-1 mitochondrial potential fluorescence, higher = more signal
[9] = basal MM1S mitochondrial membrane potential changes, profiling panel, cell-based, JC-1 fluorescence, 24 h, 100 nL compound (AID 1170); conditions: higher = more signal
[10] = A549 lung cancer cell viability effects, profiling panel, resazurin fluorescence, 24 h, PK04 Diversity Set (AID 1171); conditions: higher = more signal, called active from +8 up or from −8 down
Further: test concentration not given here.

Row | Compound | z-score [1] | z-score [2] | z-score [3] | z-score [4] | z-score [5] | z-score [6] | z-score [7] | z-score [8] | z-score [9] | z-score [10]
1 | CCOC(=O)C1=C[C@@H](C(C)(C)C)N(S(=O)(=O)c2ccc(C)cc2)[C@H]1c1ccccc1 | -1.42 | -0.396 | -2.27 | -2.95 | -3.35 | 3.49 | -0.243 (inactive) | -0.966 | -0.75 | 1.62 (inactive)
2 | Cc1ccc(F)cc1S(=O)(=O)N[C@@H]1CCN(Cc2cccc3[nH]ccc23)C1 | 0.139 | -0.658 | -0.415 | -1.14 | -0.864 | 0.0617 | -0.65 (inactive) | 0.263 | -0.161 | -0.398 (inactive)
3 | O=C1O[C@H](c2ccccc2)[C@H](c2ccccc2)N2[C@H]1[C@@H](C(=O)N1CCCCCCC1)[C@]1(C(=O)Nc3ccc(C#CC4(O)CCCCCC4)cc31)[C@H]2c1ccccc1OCCO | -0.222 | -0.107 | 0.703 | -0.0437 | -0.908 | -0.175 | 0.64 (inactive) | -0.74 | -1.26 | -0.152 (inactive)
4 | C=CCNC(=O)[C@@H]1[C@H]2C(=O)O[C@H](c3ccccc3)[C@H](c3ccccc3)N2[C@H](c2ccc(O)cc2)[C@@]12C(=O)Nc1ccc(C#CCC(C(=O)OC)C(=O)OC)cc12 | -0.399 | -0.937 | -0.6 | -3.31 | -4.52 | -1.76 | -0.271 (inactive) | -1.25 | -2.23 | -0.395 (inactive)
5 | CN1C(=O)C2C(C1=O)C1C=C(CCCO)C2C(C2CC2)N1Cc1cc2c(cc1Br)OCO2 (stereo not given) | -0.487 | 0.337 | -0.717 | -0.172 | -0.909 | 0.435 | -0.527 (inactive) | 0.87 | 0.859 | -0.477 (inactive)
6 | CCc1cccc(NC(=O)O[C@H]2[C@H](OC(=O)Nc3ccccc3)[C@H](OC(=O)Nc3ccccc3)[C@@H](OC)O[C@@H]2CO)c1 | -1.97 | 1.18 | -5.14 | -3.46 | -4.3 | -2.34 | 0.867 (inactive) | -1.2 | -2.32 | -4.35 (inactive)
7 | C=C(CCCC)C(=O)CC[C@@H](OC(=O)c1cccnc1)c1ccc(OCCO)cc1 | 0.67 | 0.866 | 0.376 | -3.34 | -2.89 | -0.279 | -0.188 (inactive) | -0.673 | -0.652 | 0.116 (inactive)
8 | Cc1ccc([C@H]2C(C(=O)O)=C[C@@H](C(C)(C)C)N2S(=O)(=O)c2ccc(C)cc2)cc1 | -0.728 | -0.85 | -0.338 | 0.0315 | -0.4 | -0.892 | -0.38 (inactive) | -0.0701 | -1.19 | -0.654 (inactive)
9 | COc1ccc([Si](C)(C)[C@@H]2[C@@H](CCn3cc([C@H](O)c4ccccc4)nn3)O[C@]3(C(=O)N(c4ccccc4)c4ccccc43)[C@H]2C)cc1 | -0.985 | 1.98 | -2.22 | -1.18 | -3.91 | 1.63 | 0.177 (inactive) | -0.973 | -0.681 | -2.3 (inactive)
10 | COc1cc2c(cc1O)C(c1ccc(CN3CCCC3)cc1)N(C)CC2 (stereo not given) | 0.105 | -0.582 | 0.339 | 0.752 | 0.0578 | 0.224 | 0.585 (inactive) | 0.224 | -0.699 | -1.18 (inactive)
11 | CN1C(=O)C2C=CC(C(O)c3ccc(I)cc3)N(Nc3ccccc3)C2C1=O (stereo not given) | -0.596 | -0.0039 | -0.268 | -0.521 | -0.0284 | -1.07 | -1.09 (inactive) | -0.177 | 0.0807 | -0.962 (inactive)
12 | C=CCN1C(=O)[C@]2(O[C@H](CCO)[C@@H]([Si](C)(C)c3ccc(OC)cc3)[C@@H]2C)c2cc(N3C(=O)COc4ccccc43)ccc21 | -3.84 | 1.76 | -4.67 | -2.7 | -4.36 | -2.14 | 0.707 (inactive) | -1.06 | -2.25 | -5.62 (inactive)
13 | O=C1C2C=CC(C(O)c3ccc4c(c3)OCO4)N(Nc3ccccc3)C2C(=O)N1c1ccccc1 (stereo not given) | -0.587 | -0.756 | -0.634 | -0.427 | 0.0871 | -1.47 | -1.19 (inactive) | 0.558 | -0.636 | 0.773 (inactive)
14 | CO[C@H]1O[C@H](CO)[C@@H](OC(=O)Nc2cccc(F)c2)[C@H](OC(=O)Nc2ccccc2-c2ccccc2)[C@H]1OC(=O)Nc1ccccc1-c1ccccc1 | -4.26 | 0.737 | -4.76 | -3.44 | -4.3 | 0.0525 | 0.461 (inactive) | -0.936 | -1.88 | -6.1 (inactive)
15 | O=C1N[C@@H](Cc2ccccc2)C(=O)N2[C@@H]1C[C@@H](C(=O)O)[C@H]2c1ccc(O)cc1 | -0.178 | 0.699 | -0.361 | -3.36 | 0.293 | 0.873 | 0.649 (inactive) | 0.201 | -0.75 | -0.182 (inactive)
